Only some compounds are listed: those with a hit (about 8% of all), similar ones and a draw of the others.
SW480 rereplic: induces DNA re-replication in SW480 colon adenocarcinoma cells. Potency, µM (doses to about 46.1 µM), for inactives: at the highest dose re-replication activation, usual class: activators. SW480 DNA re-replication, Hoechst DNA content imaging, 48 h. 340,000 compounds, 1.8% hits; note: % of control where 0% means no effect; nearly all actives have a fitted effect of over 55% in size
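Quantitative HTS format with DMSO vehicle controls; 48 hr drug incubation at 37 C, then 40 min Hoechst staining and scanning imager measurement at 405 nm excitation.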
KB-3-1 tox: kills parental KB-3-1 adenocarcinoma cells; KB-3-1 viability, CellTiter-Glo ATP luminescence, 72 h; Potency, µM (series often up to 46.1 µM), hits mostly cytotoxic; 400,000 compounds, 1.4% hits; AID 1347075; note: % is set by controls: 0 for no effect and ±100 for the full control effect; nearly all actives have a fitted effect of over 60% in size
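Parental KB-3-1 viability, qHTS format: 72 h compound exposure, 37 °C; CellTiter-Glo; media-only wells and DMSO plates as controls; concentration-effect fits on corrected data.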
MCF10A rerep: induces DNA re-replication in MCF 10a normal breast cells | MCF 10A DNA re-replication, Hoechst nuclear intensity, 48 h | Potency, µM (highest dose often 46.1 µM), for inactives: at the top dose activity, positive = re-replication, actives largely listed as activators | 350,000 compounds, 2.9% hits; note: % of control where 0% means no effect; nearly all actives have a fitted effect of over 50% in size
KB-V1 cytotox: kills drug-selected multidrug resistant KB-V1 cells; KB-V1 MDR cells viability, CellTiter-Glo, 72 h; Potency, µM (top dose mostly 46.1 µM), hits mostly cytotoxic; 400,000 compounds, 3.4% hits; note: % is set by controls: 0 for no effect and ±100 for the full control effect; nearly all actives have a fitted effect of over 60% in size
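Cytotoxicity via CellTiter-Glo luminescence after 72 h compound exposure at 37 degrees C. Cells: drug-selected KB-V1 line, DMEM phenol-red free plus 10% FBS. Compounds tested at multiple concentrations; normalized data fitted to concentration-effect curves.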
HT1080NT lethal: kills 2HG-producing HT-1080-NT fibrosarcoma cells | HT-1080-NT fibrosarcoma viability, CellTiter-Glo ATP luminescence, 48 h | Potency, µM (titrated, usually from 46.1 µM), for inactives: top-dose activity, negative = less viability, usual class: cytotoxic | AID 686970 | 360,000 compounds, 1.6% hits;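 note: NT is the 2HG producing partner of a matched IDH1 knockdown line; 0% = DMSO-treated cells and -100% = media-only wells without cells; nearly all actives have a fitted effect of over 55% in size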
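Viability by CellTiter-Glo luminescence after 48 h compound exposure at 37C of HT-1080-NT cells (750/well, RPMI, 5% FBS). % activity scaled between DMSO wells and medium-only wells, then curve-fitted and categorized by curve class.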
HT1080 IDH1KD tx: kills HT-1080 cells with IDH1 knockdown; HT-1080 IDH1 knockdown viability, ATP luminescence, 48 h; 360,000 compounds, 2% hits; Potency, µM (doses to about 46.1 µM), inactives show at the top dose activity, negative = toxicity, hits mostly cytotoxic;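 note: 0% = DMSO wells and -100% = cell-free medium wells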
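Viability of IDH1-knockdown HT-1080 fibrosarcoma cells was assessed by CellTiter-Glo after 48 h at 37 °C with titrated compound; concentration-effect curves were classified by fit quality and response size.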
An asterisk follows results filed as active; i = inactive; ? = inconclusive; · = not tested or not shown; [ ] = another dose, or the depositor's remark. Calls come from the whole dose curve; as a rule, active = well fitted curve in the direction sought with a large enough effect; inconclusive = small, poorly fitted or top-dose-only effect, or another doubt; inactive = no such curve, though single readings can be large; an effect the other way counts as inactive or inconclusive. Potency is the fitted concentration of half-maximal effect.

SMILES	SW480 rereplic	KB-3-1 tox	MCF10A rerep	KB-V1 cytotox	HT1080NT lethal	HT1080 IDH1KD tx
CCc1ccc(-c2cc(C)no2)cc1S(=O)(=O)N1CCN(c2ccccn2)CC1	-3%	?	11%	?	?	-9%
CNS(=O)(=O)c1cccc(C(=O)OCc2cc(Cl)cc3c2OCOC3)c1	15%	i	?	18µM*	-6%	-16%
O=C(Nc1ccccc1F)c1coc(=O)c(Br)c1	?	i	?	i	2%	7%
COc1ccc(S(=O)(=O)NNc2nc(C)cc(C)n2)cc1[N+](=O)[O-]	-9%	i	5%	?	14%	2%
O=C(NCc1nnc(SCc2ccccc2)n1-c1ccccc1)C12CC3CC(CC(C3)C1)C2	1%	i	0%	?	?	?
CN(Cc1ccccc1)CC(O)COc1ccc(CNCc2cccnc2)cc1 (centres undefined)	21%	i	?	i	-9%	?
COc1ccccc1Nc1nc(N)nc(CSc2nccc(C)n2)n1	-1%	i	1%	i	2%	3%
CN(C(=O)CCCN1C(=O)c2ccccc2C1=O)C1CCCCC1	-5%	i	4%	12µM*	20%	19%
CCCc1nc(-c2cc3ccc(C)cc3[nH]c2=O)no1	3%	i	-1%	12µM*	2%	5%
OC(Cc1ccncc1)c1ccccc1Cl (centres undefined)	-6%	i	-16%	i	3%	6%
CC(=O)c1ccc(N2CCN(CC(=O)Nc3ccccc3C(=O)NC3CC3)CC2)c(F)c1	-7%	i	18µM*	i	-3%[9.24 µM]	-1%
CCCS(=O)(=O)NCCc1cc2c(OC)ccc(OC)c2[nH]c1=O	-5%	i	-7%	?	12%	16%
COc1ccc(-c2cn3cc(C(=O)NN)ccc3n2)cc1	-10%	i	-1%	i	?	?
O=C(N/N=C\c1ccc(-c2cccc(Cl)c2)o1)C(=O)NC1CCCC1	-5%	i	?	i	?	19%
O=C(NCc1ccccc1F)c1cccc(S(=O)(=O)N2CCCCC2)c1	15%	i	2%	4.1µM*	3%	-5%
COc1ccccc1/C=C/C=N/n1c(-c2cc(C)[nH]n2)n[nH]c1=S	18%	i	1%	i	-1%	-1%
CCC(=O)N1CCN(c2ccc(NC(=O)c3cc4ccccc4o3)cc2Cl)CC1	-1%	?	?	9.2µM*	?	16µM*
Cc1ccc(S(=O)(=O)N2CCN(C(=O)c3cc4c(s3)CCCC4)CC2)c(C)c1	-11%	i	-3%	i	-2%	-2%
COc1ccc2c(C)cc(SCC(=O)NCCN3C(=O)CSC3=O)nc2c1	·	i	2%	?	5%	-1%
C=CCn1c(-c2ccccc2)c[nH]c1=S	?	?	20%	?	-3%	-2%
CCCc1nc2oc3c(NCCCN(C)C)ncnc3c2c2c1CCCC2	?	i	15µM*	?	-24%	?
CC(=O)c1ccc(-c2ccc(C(=O)Nc3nc(-c4ccccn4)cs3)o2)cc1	?	?	16µM*	?	?	10µM*
Cc1[nH]c2ccccc2c1/C=N/Nc1nc2ccccc2[nH]1	8%	i	?	?	18µM*	18µM*
CCOCCn1ccc2c(OCC(=O)Nc3ccccc3F)cccc2c1=O	-2%	i	1%	i	-5%	-1%
CC(Oc1ccc(Br)cc1Cl)C(=O)Nc1ccncc1 (centres undefined)	-29%	?	?	i	?	16µM*
SMILES	SW480 rereplic	KB-3-1 tox	MCF10A rerep	KB-V1 cytotox	HT1080NT lethal	HT1080 IDH1KD tx
COc1ccc(-c2csc(NC(=O)CSc3nc4ccccc4c(=O)[nH]3)n2)cc1	?	i	19%	i	18µM*	16µM*
COc1ccc(C2CC(C(F)(F)F)n3nc(C(=O)O)cc3N2)cc1 (centres undefined)	-10%	i	-2%	i	7%	4%
CC(=O)Nc1cc(-c2cccc(C(=O)NCCO)c2)cn2c(-c3ccc(F)cc3)cnc12	·	i	·	i	?	-26%
COc1ccc(-c2cc3nc(NCc4ccc(C)cc4C)n(C)c(=O)c3s2)cc1OC	·	15µM*	·	2.6µM*	-2%	14%
O=C(c1ccc(F)cc1)C(CN1CCOCC1)c1ccccc1 (centres undefined)	?	?	5.2µM*	?	-9%	5.2µM*
CC(Nc1nc(N2CCCCC2)nc2ccccc12)c1ccccc1 (centres undefined)	0%	11µM*	?	?	?	?
O=C(c1ccc(N2CCN(C(=O)c3ccccc3)CC2)cc1)c1cccc(F)c1	8%	?	9.2µM*	9.2µM*	-27%	-5%
O=C1c2ccccc2C(Nc2ccccc2F)N1c1cccnc1 (centres undefined)	0%	i	1%	i	1%	-3%
Cc1cc(C)c(C(N)=O)c(SCC(=O)c2cc(C)c(C)cc2C)n1	-2%	i	-6%	?	-16%	-24%
Cn1c(N2CCN(S(=O)(=O)c3ccc(F)cc3)CC2)nc2ccccc21	3%	i	17%	?	-17%	-20%
O=C(Cc1cccs1)N1CCN(c2nc(-c3ccc(Cl)cc3)cs2)CC1	11%	i	26%	8.2µM*	-17%	?
Cc1ccccc1Oc1nc2c(C)cccn2c(=O)c1/C=C(\C#N)C(=O)NC1CCS(=O)(=O)C1 (centres undefined)	2%	i	?	i	?	13µM*
CC(=O)Nc1ccc(S(=O)(=O)Nc2ccc(F)c([N+](=O)[O-])c2)cc1	-4%	i	?	i	-9%	-10%
O=C(N/N=C\c1c(O)ccc2ccccc12)c1ccc(O)cc1	?	i	-1%	i	?	?
Cc1ccc(Nc2nc(N/N=C\c3ccc4c(c3)OCO4)nc(N3CCOCC3)n2)cc1	4%	i	?	i	?	26µM*
Cc1cccc(NC(=O)COC(=O)c2cccc(S(=O)(=O)N3CCCCCC3)c2)c1	-11%	i	-8%	i	6%	3%
CCOC(=O)C1=C(C)OC(N)=C(C#N)C1c1ccsc1 (centres undefined)	-1%	i	14%	i	?	-10%
Cc1cccc(C(=O)Oc2ccccc2/C=N/NC(=O)c2ccc(NC(=O)C(C)(C)C)cc2)c1	2%	i	14%	?	0%	4%
CCN(CC)c1nc(Oc2ccc(C(=O)NN)cc2)nc(Oc2ccc(C(=O)NN)cc2)n1	2%	i	1%	i	-5%	-3%
CCn1c(-c2ccc(OC)c(OC)c2)n[nH]c1=S	-3%	?	-8%	?	9%	4%
